Laboratory results from PubChem BioAssay (Tox21).
Results filed as inconclusive are left out. Values without a mark were called inactive. Activity calls are given as the source filed them. Calls follow the shape of the dose curve; as a rule, active = well fitted curve in the direction sought with a large enough effect in the repeat runs; inconclusive = weak or mixed curves; inactive = no such curve, though single readings can be large; an effect the other way counts as inactive or inconclusive.

experiment: qHTS assay to identify small molecule antagonists of the TGF-beta/Smad signaling pathway - cell viability counter screen (AID 1346824); conditions: SBE-bla HEK293T viability, CellTiter-Glo luminescence; series mostly up to 76.8 µM; viability change, negative = cytotoxic: at the top concentration; also: nearly all actives have a fitted effect of over 50% in size
Summary of the method: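 Cytotoxicity counter-screen run in the same wells as the beta-lactamase Smad reporter read: CellTiter-Glo luminescence after 30 min at room temperature. HEK 293T SBE-bla cells had 5 hr compound exposure at 37 C with TGF-beta1 (0.25 ng/mL stock).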
% is scaled to controls: 0 for no effect and ±100 for the full control effect.

SMILES	viability change, negative = cytotoxic	Potency
CC(C)(C)c1ccc(O)c(O)c1	11.3%	–
Oc1ccc(C2CNCCc3c2cc(O)c(O)c3Cl)cc1 (stereo unspecified)	0.677% [at 35.3 µM]	–
CCOC(C)(C)C	7.44%	–
CC(=O)Nc1c(I)cc(I)c(C(=O)O)c1I	-6.99% [at 35.3 µM]	–
N=C(N)c1ccccc1	-6%	–
Cc1cnc(NS(=O)(=O)c2ccc(N)cc2)nc1	-3.35% [at 35.3 µM]	–
COc1cc(C(=O)N2CCCCCCC2)cc(OC)c1OC	2.73% [at 35.3 µM]	–
CC(NC(CCc1ccccc1)C(=O)O)C(=O)N1C(=O)N(C)CC1C(=O)O (stereo unspecified)	4.33% [at 35.3 µM]	–
N#Cc1ccc(C2CCCc3cncn32)cc1 (stereo unspecified)	-1.59% [at 35.3 µM]	–
Cc1ccc(Cl)cc1Cl	-1.12%	–
COCCc1ccc(OCC(O)CNC(C)C)cc1 (stereo unspecified)	–	inactive
CCCC(=O)O[C@]1(C(=O)CO)CC[C@H]2[C@@H]3CCC4=CC(=O)CC[C@]4(C)[C@H]3[C@@H](O)C[C@@]21C	0.655% [at 35.3 µM]	–
CCOC(=O)c1cccc(N)c1	0.878% [at 35.3 µM]	–
CCN(CC)CCOCCOC(=O)C1(c2ccccc2)CCCC1	-5.16% [at 35.3 µM]	–
CCCN(CCC)CCc1cccc2c1CC(=O)N2	-9.12% [at 35.3 µM]	–
NC(=O)c1cn(Cc2c(F)cccc2F)nn1	-4.66% [at 35.3 µM]	–
CC(C)CNCC(C)C	3.74%	–

SMILES	viability change, negative = cytotoxic	Potency
O=c1n(CCO)c(=O)n(CCO)c(=O)n1CCO	–	inactive
NS(=O)(=O)c1cc(C(=O)O)cc(N2CCCC2)c1Oc1ccccc1	0.474% [at 35.3 µM]	–
CN1CC(=O)NC1=N	17.2% [at 35.3 µM]	–
CCCCCCOC(=O)CCCCC(=O)OCCCCCC	-9.72%	–
CO[C@]12C[C@@H](COC(=O)c3cncc(Br)c3)CN(C)[C@@H]1Cc1cn(C)c3cccc2c13	4.4% [at 35.3 µM]	–
CC(C)(O)C#CC(C)(C)O	-3.64%	–
COc1ccc(CCN(C)CCCC(C#N)(c2cc(OC)c(OC)c(OC)c2)C(C)C)cc1OC (stereo unspecified)	-6.33% [at 35.3 µM]	–
NC(=O)Nc1ccccc1	-3.48%	–
N=c1nc(N2CCCCC2)cc(N)n1O	-10.4% [at 35.3 µM]	–
CCC(C)S (stereo unspecified)	-5.42% [at 2.72 µM]	–
CCN1CCC[C@H]1CNC(=O)c1c(O)c(Cl)cc(Cl)c1OC	-8.76% [at 35.3 µM]	–
CCc1cccc2c(CCO)c[nH]c12	5.28% [at 35.3 µM]	–
NS(=O)(=O)c1cc2c(cc1Cl)NC(C1CC3C=CC1C3)NS2(=O)=O (stereo unspecified)	-0.996% [at 35.3 µM]	–
O=C(O)CCCc1ccccc1	1.58% [at 35.3 µM]	–
Cn1cc(S(C)=O)c(=O)c2ccc(F)cc21 (stereo unspecified)	21.3% [at 35.3 µM]	–
CC(=O)OCC(CCn1cnc2cnc(N)nc21)COC(C)=O	7.26% [at 35.3 µM]	–

experiment: qHTS assay to identify small molecule agonists of the TGF-beta/Smad signaling pathway - cell viability counter screen (AID 1346829); conditions: SBE-bla HEK293T viability, CellTiter-Glo luminescence, 5 h; series mostly up to 76.8 µM; activity change, negative = cytotoxicity: at the top concentration; also: top concentration of the series differs between compounds; nearly all actives have a fitted effect of over 45% in size
Summary of the method: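 SBE-bla HEK 293T cells plated overnight, compound exposure 5 hr at 37 C. Viability read in the same wells by CellTiter-Glo luminescence after 30 min at room temperature, following the beta-lactamase read.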

SMILES	activity change, negative = cytotoxicity	outcome
CC(C)(C)c1ccc(O)c(O)c1	15.3%	–
Oc1ccc(C2CNCCc3c2cc(O)c(O)c3Cl)cc1 (stereo unspecified)	15.8% [at 35.3 µM]	–
CCOC(C)(C)C	-5.52%	–
CC(=O)Nc1c(I)cc(I)c(C(=O)O)c1I	7.94% [at 35.3 µM]	–
N=C(N)c1ccccc1	-4.32%	–
Cc1cnc(NS(=O)(=O)c2ccc(N)cc2)nc1	0.898% [at 35.3 µM]	–
COc1cc(C(=O)N2CCCCCCC2)cc(OC)c1OC	-10% [at 35.3 µM]	–
NS(=O)(=O)c1ccc(C(=O)O)cc1	-6.59% [at 35.3 µM]	–
CC(NC(CCc1ccccc1)C(=O)O)C(=O)N1C(=O)N(C)CC1C(=O)O (stereo unspecified)	12.6% [at 35.3 µM]	–
N#Cc1ccc(C2CCCc3cncn32)cc1 (stereo unspecified)	0.114% [at 35.3 µM]	–
Cc1ccc(Cl)cc1Cl	12.1%	–
COCCc1ccc(OCC(O)CNC(C)C)cc1 (stereo unspecified)	–	inactive
CCCC(=O)O[C@]1(C(=O)CO)CC[C@H]2[C@@H]3CCC4=CC(=O)CC[C@]4(C)[C@H]3[C@@H](O)C[C@@]21C	4.31% [at 35.3 µM]	–
CCOC(=O)c1cccc(N)c1	-3.01% [at 35.3 µM]	–
CCN(CC)CCOCCOC(=O)C1(c2ccccc2)CCCC1	-8.08% [at 35.3 µM]	–
CCCN(CCC)CCc1cccc2c1CC(=O)N2	-6.47% [at 35.3 µM]	–
NC(=O)c1cn(Cc2c(F)cccc2F)nn1	6.05% [at 35.3 µM]	–
CC(C)CNCC(C)C	1.87%	–
